The list is not random: actives were taken first. Their share in the collection is about 2.3%.
ERp5 inh: inhibitors of ERp5-driven insulin aggregation, primary screen, biochemical, turbidity, absorbance 650 nm, single point. Protein disulfide-isomerase A6 (Homo sapiens), Q15084. inhibition, % at 9.99 µM. 350,000 compounds, 0.05% hits. 90 min. AID 651711, 2012;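 active means mean replicate inhibition above about 25%, with every replicate also reaching it, limit read from the data, passing the limit was not always enough; inconclusive means only one of those two criteria met; inactive means neither criterion met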
DENV2 CPE: inhibitors of DENV2 cytopathic effect, primary screen, cell-based, plate reader, single concentration | CPE inhibition, % at 9.99 µM | 350,000 compounds, 1.7% hits | AID 651640, 2012 | DENV2-infected cells, cytopathic effect rescue; in the data active means CPE inhibition above about 20%, passing the limit was not always enough; inconclusive means no clear call, values can overlap the other calls; tested in BHK-21 cells
Rtt109 HAT inh: inhibitors of C. albicans Rtt109/Vps75 HAT, primary screen, biochemical, ThioGlo CoA-SH fluorescence, plate reader; Histone acetyltransferase RTT109 (Candida albicans (strain SC5314 / ATCC MYA-2876)), …; purified Rtt109/Vps75, 4 h; inhibition, % at 34.9 µM; 330,000 compounds, 0.16% hits; AID 540336, 2011;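 active means inhibition of at least 50% in every replicate; inconclusive means best replicate reaches 50% inhibition but some replicates fall short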
PDI turbidity: inhibitors of human PDI, primary screen, biochemical, turbidity, single point, plate reader; Protein disulfide-isomerase (Homo sapiens), P07237; PDI insulin aggregation turbidity, A650, 90 min; inhibition, % at 10 µM; 350,000 compounds, 0.052% hits;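 active means mean inhibition across replicates of 30% or more, whatever share of single replicates reach that level; inconclusive means mean inhibition below 30% while every single replicate reaches 30%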
Target sequence (P07237 whole entry, looked up): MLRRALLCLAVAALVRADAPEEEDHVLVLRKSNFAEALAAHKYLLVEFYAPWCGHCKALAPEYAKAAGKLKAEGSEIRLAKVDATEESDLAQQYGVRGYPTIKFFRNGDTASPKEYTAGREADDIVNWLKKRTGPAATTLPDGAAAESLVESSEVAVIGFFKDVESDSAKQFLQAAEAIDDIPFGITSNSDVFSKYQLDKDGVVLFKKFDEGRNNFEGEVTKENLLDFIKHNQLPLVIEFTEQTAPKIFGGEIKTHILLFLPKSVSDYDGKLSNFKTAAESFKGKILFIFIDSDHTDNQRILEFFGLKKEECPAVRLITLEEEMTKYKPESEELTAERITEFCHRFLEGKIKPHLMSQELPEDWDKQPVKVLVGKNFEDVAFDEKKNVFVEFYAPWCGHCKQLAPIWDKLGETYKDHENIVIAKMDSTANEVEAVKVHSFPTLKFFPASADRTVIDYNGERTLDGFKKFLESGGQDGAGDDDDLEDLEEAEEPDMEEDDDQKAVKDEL
SIRT5 inh: SIRT5 desuccinylase inhibitors, primary screen, biochemical, fluorescence imaging, single point, set 5; NAD-dependent protein deacylase sirtuin-5, mitochondrial (Homo sapiens), Q9NXA8; Purified SirT5, succinyl-peptide AMC, trypsin-coupled fluorescence; inhibition, % at 15 µM; 330,000 compounds, 1.1% hits; in the data active means inhibition above about 15%; inconclusive means no clear call, values can overlap the other calls
A number is an active result; 0 = inactive; ? = inconclusive; - = no result shown; + = active, no number; ! = not active in a repeat.

SMILES	ERp5 inh	DENV2 CPE	Rtt109 HAT inh	PDI turbidity	SIRT5 inh
N#CC1=C(S)N(c2ccc(F)cc2)C(c2cccs2)NC1=O (stereo not given)	-	-	0	0	-
CO[C@H]1CN(C)C(=O)c2ccc(NC(=O)Nc3ccc(C(F)(F)F)cc3)cc2OC[C@H](C)NC[C@H]1C	0	0	-	-	15
CNC[C@@H]1OCCCC[C@@H](C)Oc2ccc(NS(=O)(=O)c3ccccc3)cc2C(=O)N([C@@H](C)CO)C[C@@H]1C	0	0	-	-	0
CO[C@@H]1CN(C)C(=O)c2ccc(NC(=O)c3ccc(F)cc3)cc2OC[C@@H](C)N(C(C)=O)C[C@@H]1C	0	0	-	-	0
CC(C)(C)OC(=O)N(Cc1ccccc1)Cc1ccccc1OCc1ccc(NC(=O)C2CCC2)cc1	0	28	0	0	0
CN(C)C(=O)[C@@H]1[C@@H](CO)[C@@H]2Cn3c(ccc(C4=CCCC4)c3=O)[C@H]1N2S(=O)(=O)c1cn(C)cn1	0	22	-	-	0
Cc1nnc(SC2CC(=O)N(c3ccccc3)C2=O)s1 (stereo not given)	-	-	100	?	-
COc1ccc(CN(C)C[C@@H]2Oc3c(NC(=O)Nc4ccccc4)cccc3C(=O)N([C@@H](C)CO)C[C@@H]2C)cc1	0	0	-	-	0
CC(C)C[C@@H](CN1C(=O)C(=O)NC[C@@H]1CC(C)C)NC(=O)Cc1ccccc1	0	43	0	0	-
CCCN(CCC)CCNC(=O)C1CCCN(S(=O)(=O)c2ccc3c(c2)oc(=O)n3C)C1 (stereo not given)	-	-	0	0	-
Cc1ccc(-c2ccc([C@@H]3[C@H](CO)N4CCCCN(C(=O)Nc5cccc(F)c5)C[C@@H]34)cc2)cc1	0	0	-	-	0
C[C@@H]1CN([C@H](C)CO)C(=O)Cc2cc(NC(=O)CCCCCC(=O)Nc3ccccc3N)ccc2O[C@H]1CN(C)Cc1ccc(Cl)c(Cl)c1	0	0	-	-	0
N#C[C@@H]1[C@H](c2ccc(C3=CCCC3)cc2)[C@@H](CO)N1C(=O)C1CC1	0	0	-	-	0
N#CCc1ccc(NC(=O)c2cc(S(=O)(=O)N3CCOCC3)ccc2Cl)cc1	0	60.1	0	0	0
CC(C)(O)C#Cc1ccc([C@H]2[C@@H](CO)N3CCCCN(C(=O)c4ccc(F)cc4)C[C@H]23)cc1	0	0	-	-	0
CC(C)NC(=O)Nc1ccc2c(c1)CC(=O)N([C@@H](C)CO)C[C@H](C)[C@@H](CN(C)C)O2	0	0	-	-	0
O=C(C1=C[C@@H](C2CC2)C[C@@H](OCc2ccc(CO)cc2)O1)N1CCCC1	0	0	-	-	0
COc1ccccc1NC(=O)COC(=O)c1[nH]c(=O)[nH]c(=O)c1N	0	0	0	0	17
CCNC(=O)C[C@@H]1CC[C@@H]2[C@H](COc3ccc(NC(=O)c4cscn4)cc3C(=O)N2C)O1	0	24	-	-	0
CCCNC(=O)C[C@@H]1CC[C@@H]2[C@@H](COc3ccc(NC(=O)c4ccccc4)cc3C(=O)N2C)O1	0	0	-	-	0
COc1ccc(NC(=S)Nc2ccc3nsnc3c2)cc1	-	-	54.2	0	-
COc1ccc(S(=O)(=O)N2CC[C@@H]3[C@@H](CO)Nc4ccc(-c5ccccc5F)cc4[C@@H]32)cc1	-	0	-	-	-
CCOC(=O)C[N+](C)(C)CCOC1CC2CCC1(C)C2(C)C (stereo not given)	-	-	0	0	-
CC(=O)N1Cc2cc(C(=O)NCC(F)(F)F)nc(-c3cccc(-c4cc5ccccc5o4)c3)c2[C@H]1CCO	0	25!	-	-	0
C/C=C/c1ccc2c(c1)O[C@H](CN(C)CC1CCOCC1)[C@H](C)CN([C@@H](C)CO)S2(=O)=O	0	0	-	-	0
SMILES	ERp5 inh	DENV2 CPE	Rtt109 HAT inh	PDI turbidity	SIRT5 inh
CCCn1nc(Oc2nc(N(C)C)nc(N(C)C)n2)ccc1=O	0	-	0	0	19
COc1ccc(CC(=O)Nc2ccc(C)c(S(=O)(=O)N3CCCCCC3)c2)cc1	0	35	0	0	0
Cc1ccc(S(=O)(=O)N[C@H]2C=C[C@H](CC(=O)NCc3ccc(Cl)c(Cl)c3)O[C@@H]2CO)cc1	0	0	-	-	0
Cc1noc(C)c1S(=O)(=O)Nc1ccc2c(c1)C(=O)N([C@H](C)CO)C[C@@H](C)[C@@H](CN(C)Cc1ccc(C(F)(F)F)cc1)OCCCC[C@H](C)O2	0	0	-	-	0
C[C@H](CO)N1C[C@H](C)[C@@H](CN(C)CC2CC2)Oc2c(NS(=O)(=O)c3cccs3)cccc2C1=O	0	0	-	-	0
Cc1ccc2c(c1)c1c3n2CCN(C(=O)C2CC2)C3CCC1 (stereo not given)	?	54	0	0	0
Cc1ccc(S(=O)(=O)N(C)C[C@H]2OCCCC[C@@H](C)Oc3ccc(NS(=O)(=O)c4cccs4)cc3C(=O)N([C@@H](C)CO)C[C@H]2C)cc1	0	0	-	-	0
Cc1ccc(S(=O)(=O)Nc2ccc(O)c3ncccc23)cc1	0	107	0	-	-
CC[n+]1c(/C=C/c2c[nH]c3ccccc23)ccc2cc(C)ccc21	0	0	84	-	0
Cc1ccc(S(=O)(=O)N(C)C[C@@H]2OCCCC[C@@H](C)Oc3ccc(NS(=O)(=O)c4ccc(Cl)cc4)cc3C(=O)N([C@H](C)CO)C[C@H]2C)cc1	0	0	-	-	23
O=C(Nc1ccc(F)cc1)N1C[C@H]2[C@@H](c3ccccc31)[C@@H](CO)N2C(=O)c1ccccc1	0	0	-	-	0
C[C@H]1CN([C@@H](C)CO)S(=O)(=O)c2ccc(-c3ccccc3)cc2O[C@@H]1CN(C)C	0	0	-	-	0
O=C(Nc1ccc(CN2CCOCC2)cc1)c1ccc(Cl)cc1Cl	0	0	0	0	18
C[C@@H]1CCCCO[C@H](CN(C)C(=O)Cc2ccccc2)[C@@H](C)CN([C@H](C)CO)C(=O)c2cc(NS(=O)(=O)c3cn(C)cn3)ccc2O1	0	0	-	-	24.5
COCC(=O)N1C[C@H](C)[C@@H](OC)CN(C)C(=O)c2ccc(NS(C)(=O)=O)cc2OC[C@@H]1C	0	0	-	-	0
O=C(OCc1ccc(Br)cc1)c1ccncc1	0	0	57.5	0	0
C[C@@H]1CN([C@@H](C)CO)C(=O)c2cc(NC(=O)Cc3cn(C)c4ccccc34)ccc2O[C@H]1CN(C)Cc1ccc(C(=O)Nc2ccccc2N)cc1	0	0	-	-	17
C[C@@H]1CN([C@@H](C)CO)S(=O)(=O)c2ccc(C#Cc3ccc(F)cc3)cc2O[C@H]1CN(C)S(=O)(=O)c1ccc(F)cc1	0	0	-	-	23
O=C(Cc1cccnc1)N1CC2(C1)[C@H](c1ccccc1)[C@@H](CO)N2C(=O)C1CC1	0	21.4	-	-	0
C[C@@H]1CN([C@@H](C)CO)C(=O)c2cc(NS(C)(=O)=O)ccc2O[C@@H](C)CCCCO[C@@H]1CN(C)S(=O)(=O)c1ccc(Cl)cc1	0	20	-	-	0
O=C(Nc1ccccc1)N1C[C@@H]2[C@H](c3ccccc31)[C@@H](CO)N2C(=O)c1ccncc1	0	0	-	-	0

Bioassay records from PubChem BioAssay.
